Test results taken from the supplement of paper PMC6555819.

Assays:
Experiment in all cases: PBM binding z-score (relative to random genomic background probes); higher = stronger binding; sequences stand for … in GC…GCGATTGACAGCGTAGAATGAAGG
[1] = tested on: RARb homodimer (NR concentration 270 nM)
Outline: (§1)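 Probes were double-stranded and carried 34-nt variable regions with direct-repeat seeds, single-nucleotide variants, half-site ablations and random human genomic background sequences, printed on custom Agilent 4×180K protein-binding microarrays. Arrays were incubated 1 h with ligand-free nuclear receptor dimers in PBS pH 7.4, 2% milk, 0.02% Triton X-100, 1 mM DTT, 0.2 mg/mL BSA and 0.4 mg/ml salmon testes DNA. Antibodies against each partner (one per run) detected binding, and scanned fluorescence was regression-normalized. Binding z-scores use the random background probes as reference.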

[2] = tested on: RARg:RXRa (NR concentration 270 nM, RXRa partner concentration 90 nM)
Outline: as §1

[3] = tested on: RARg homodimer (NR concentration 270 nM)
Outline: as §1

[4] = tested on: RXRa DBDmut IVT, anti-RXR (DBD mutation: RXRa K156A/R161A, NR concentration 90 nM)
Outline: as §1

[5] = tested on: RXRa homodimer (NR concentration 180 nM)
Outline: as §1

[6] = tested on: THRa:RXRa (NR concentration 90 nM, RXRa partner concentration 90 nM)
Outline: as §1

[7] = tested on: THRa homodimer (NR concentration 90 nM)
Outline: as §1

[8] = tested on: VDR homodimer (NR concentration 270 nM)
Outline: as §1

Sequence | PBM binding z-score [1] | PBM binding z-score [2] | PBM binding z-score [3] | PBM binding z-score [4] | PBM binding z-score [5] | PBM binding z-score [6] | PBM binding z-score [7] | PBM binding z-score [8]
CATACAGGGTCAGCTAGCCCAGAGTAGGGACGGC | 3.08 | 4.59 | 4.82 | 1.69 | 4.46 | 2.82 | 0.68 | 0.999
GGAGACAGGTGAAACGCAGGTAACTCAGGGTGGC | 0.55 | 1.11 | 0.252 | -0.648 | 0.638 | 1.48 | 0.0199 | -0.609
CCTACTGGGCCACGAAAGGTCATTTATTCAGTGA | 4.32 | 4.41 | 4.2 | 0.751 | 4.96 | 3.5 | 0.944 | 2.76
CGTCCAAGGTCAATGCTAGGTCAATGAAAGCATT | 5.08 | 7.66 | 6.89 | 3.4 | 5.18 | 4.57 | 3.59 | 3.48
ATATGTAGGTAAGCTGGGGTCATTCAGACTAGGC | 3.48 | 3.82 | 2.24 | 1.8 | 5.36 | 4.65 | 3.38 | 4.3
TAGCCTTGGTCATTGGGCCAGTATAGTACGCATC | 0.501 | 0.238 | 0.477 | -0.637 | 0.0749 | -0.206 | -0.231 | -0.72
CCGTACGGGTCACTGACAGGTTATAGCATTTGGA | 3.2 | 6.14 | 4.89 | 1.07 | 5.53 | 2.97 | -0.108 | 0.766
CGAACGGGGGCATGAGTTGATAGCAAATGCCGAT | 1.89 | 3.42 | 3.74 | 3.24 | 2.51 | 3.04 | 1.25 | 3.69
GTACCAAGGTGAATAGGTCCTTGATGAGTAGGCG | 0.586 | 0.974 | 0.683 | -0.522 | 0.785 | 1.23 | 0.287 | -0.46
CCTATTAGTTGACCATTAGGGCAACCGAAGCTCG | 1.68 | 0.667 | 0.891 | 0.456 | 0.374 | 0.945 | 0.78 | 0.844
GCTGCTAGGTCAACTGATGTTCAGCTAAAGCTCG | 3.45 | 4.37 | 5.51 | 1.81 | 2.95 | 2.89 | 1.02 | 0.0528
ACTAACGGGTCAACGAGGTTATAGCACGCGTATA | 3.41 | 5.03 | 4.5 | 1.94 | 5.17 | 3.81 | 1.03 | 3.56
AGAATGAGGCTATTAAGATCAGGGAATTGCGGTC | -0.0206 | -0.0314 | 0.143 | 0.0802 | 0.257 | 0.48 | -0.292 | -0.448
GCTGCTAGGTCAAGTGATGGTCAGCTAAAGCTCG | 3.68 | 4.85 | 5.33 | 1.6 | 2.93 | 2.85 | 0.545 | -0.211
GCTTGTTGGTCAGTAAAAGGTCACACACCGGTCG | 5.37 | 5.53 | 4.67 | 0.545 | 5.16 | 3.5 | 2.15 | 1.68
ATACCAAGGTGATCGTGAGGTCGTTGAAACTAAC | 2.04 | 2.53 | 1.34 | 0.72 | 1.98 | 3.84 | 3.02 | 3.25
CCTACTGGGCCATTCAGGGGTCATTGATCATATG | 3.95 | 4.69 | 3 | 0.56 | 5.5 | 3.31 | 0.962 | 4.05
CCTTGCGGGTCAAGGTTATAGCACGGGTGGTACG | 3.04 | 4.37 | 4.11 | 0.089 | 4.68 | 3 | 0.776 | 1.01
TCTAGCAGGGCAGAGGGTCACTCAAGAGGTACGG | 2.89 | 3.12 | 2.36 | -0.00739 | 2.68 | 1.6 | -0.329 | 0.66

Sequence | PBM binding z-score [1] | PBM binding z-score [2] | PBM binding z-score [3] | PBM binding z-score [4] | PBM binding z-score [5] | PBM binding z-score [6] | PBM binding z-score [7] | PBM binding z-score [8]
CAAACTAGGTGACGAAAGGTCAAAGTCGAATGAC | 4.9 | 6.2 | 6.26 | 1.41 | 7.46 | 4.22 | 1.33 | 2.22
GCTGCTAGGTCAACTGATCGTCAGCTAAAGCTCG | 3.16 | 4.5 | 5.79 | 1.38 | 2.8 | 2.73 | 0.546 | -0.532
CCTACTGGGCCATCAGGTCATTGATATCAACGTT | 2.73 | 2.15 | 2.21 | 0.377 | 1.17 | 3.14 | 3.21 | 1.66
CCGACTAGGGCATAAGGTTACCATAAGCCAGCCC | 1.76 | 2.19 | 1.34 | -0.152 | 1.35 | 2.17 | 1.08 | -0.17
CGGACTAGGTCAAGGACAGTGAATCTCCGCACGC | 2.94 | 3.54 | 4.28 | 1.29 | 2.33 | 2.8 | 2.06 | -0.118
GCTTTCGGGTCAAAGGTTATAGCATGAATAGAAT | 3.37 | 7.01 | 5.04 | 2.52 | 9.55 | 4.61 | 2.14 | 2.16
CTTCGGAGGACAGAAGGTCAGAGCTGTCCGCTTT | 3.32 | 3.58 | 3.53 | -0.00556 | 2.14 | 2.31 | -0.137 | -0.0466
ACTAGCAGGCCAAGTTTGGGTCACTGAAACAAAG | 2.33 | 2.54 | 2.01 | -0.119 | 0.982 | 2.71 | 1.29 | 0.416
CTCGAAAGGTCGGTTGAGGTAAGTATACGGATAA | 1.72 | 2.37 | 2.35 | 0.522 | 1.83 | 4.54 | 0.648 | 0.257
TCGAGTAGGTTACCAATGGGGCATTCCGCTTTCT | 0.449 | 0.942 | 0.197 | 0.173 | 0.226 | -0.155 | -0.631 | -0.741
CCAACTAGGTCACCGGAAGGTCAAAGTCCGCATG | 5.63 | 8.38 | 7.43 | 2.32 | 7.28 | 4.43 | 3.16 | 3.75
TAGCCTAGGTCATTGGGCCACTATAGTACGCATC | 3.11 | 3.84 | 4.24 | 1.92 | 2.97 | 2.87 | 1.3 | 1.77
CCTATTAGTTGATCATAAGGGCAACCGAAGCTCG | 1.43 | 0.898 | 0.868 | 0.845 | 0.308 | 1.69 | 1.05 | 1.1
TCATATATGTAAAAGGTGAAAGTCGGTGTGGTAA | 1.67 | 1.18 | 0.788 | 1.48 | 1.79 | 1.36 | 0.104 | 0.0436
TCTCGGAGGGCACGAAGGTCAGAGCTTTCCAGAG | 3.94 | 4.11 | 3.97 | 0.77 | 2.79 | 2.63 | -0.228 | 1.81
ATCTCTATGTAACCAAGTTCAGTGAATGCCGAAC | 1.28 | 0.518 | 0.659 | 0.924 | 0.314 | 0.659 | 0.156 | 2.31
CGTCCAAGGTCCGAGAGGTCAGTGAATGCCGAGT | 3.86 | 3.1 | 3.53 | 1.19 | 2.4 | 2.67 | 1.18 | 2.95
TCAAATAGGTAATACAGGTGAAAGTCGGCATCTA | 0.557 | 0.633 | 0.49 | 1.74 | 1.14 | 0.877 | -0.0126 | 0.0898
GCTTGTAGATCGAGGTTAAGAAAGACTAAGCTAA | 0.303 | 0.377 | 0.00467 | 0.166 | 1.04 | 1.38 | -0.253 | -0.273

Sequence | PBM binding z-score [1] | PBM binding z-score [2] | PBM binding z-score [3] | PBM binding z-score [4] | PBM binding z-score [5] | PBM binding z-score [6] | PBM binding z-score [7] | PBM binding z-score [8]
GCTACTAGGTCAGGTTGGTCAGCTAACGGGTACG | 2.98 | 2.63 | 3.84 | 0.551 | 1.24 | 1.85 | 1.16 | 0.983
TAGCCTAGGTCATGGGCGAGTATACCACGCGAAC | 2.97 | 4.08 | 4.15 | 0.379 | 3.57 | 3.11 | 1.11 | 0.339
TAGCCTAGGTCATTCAGGTGCCAGTATAGAAAGC | 2.67 | 4.44 | 3.98 | 1.73 | 2.97 | 3.13 | 1.06 | 1.66
TCCATTAGTTGATTAGGGCAACCGAAACAGCGGA | 0.875 | 0.57 | 0.556 | 1.09 | 0.491 | 0.718 | 0.498 | 0.246
TCTAGCAGGCTAGAGGGTCACTCAAGAGGTACGG | 2.47 | 2.08 | 1.81 | 0.0423 | 2.42 | 1.59 | -0.445 | 0.31
TCATATAGGTAAAGGTGAAACTCGAACGATATGA | 1.6 | 1.84 | 1.54 | 0.648 | 2.47 | 1.57 | -0.601 | -0.375
CGTAAAAGTTCAACTAAGGTAACGTAAAGCACGC | 3.88 | 5.28 | 6.11 | 4.41 | 4.42 | 5.35 | 1.75 | 3.84
GGAACGAGGGCACGTTGATAGCAGAGTTTGATGG | 1.27 | 1.53 | 2 | 2 | 0.885 | 1.41 | 0.0368 | 1.03
ATATGTAGGTTATCGGGACATTCAGTTTGCGCAT | 1.09 | 0.79 | 1.16 | 0.776 | 1.03 | 1.72 | 1.55 | 1.48
CCACGGAGGACAGAAGGTCAGAGCTGTCCGCTTT | 3.73 | 3.62 | 3.48 | 0.42 | 2.22 | 2.44 | 0.0793 | 0.236
CGTCCAAGGTCAAGGTCAGTTAAAGAGACTCGAA | 5.26 | 6.92 | 7.72 | 3.68 | 6.66 | 4.4 | 3.3 | 3.29
GCGAGTGGGGCATCAGCAGGTTACCATAACTTAA | 0.915 | 1.05 | 0.378 | -0.215 | 0.32 | 0.958 | 0.127 | -0.291
CCTCGGAGGCCAGAAGGTCAGAGCTGTCCGCTTT | 3.49 | 3.66 | 3.12 | -0.11 | 2.05 | 1.67 | 0.0524 | -0.311
TCGAGTAGGTTACCAGTGGGGCATTCAGCTTTCT | 0.636 | 1.06 | 0.275 | 0.241 | 0.437 | 0.157 | -0.534 | -0.388
ACTAGCAGGCCCAGTTTGGGTCACTCAAACAAAG | 1.42 | 0.324 | 0.28 | -0.882 | 0.398 | 1.72 | 0.659 | -0.243
TCTTGTAGTTCAAGCAGGTTAAGAAAGCCTGAGT | 1.48 | 1.44 | 1.65 | 2.37 | 1.47 | 1.63 | -0.0988 | 2.02
TCTAGTTGGTCAAACGTCACACACTCGAAATGCG | 0.78 | 0.926 | 0.831 | 1.2 | 1.04 | 0.288 | 0.167 | 0.2
CCAAACAGGTGAAAGGTAACTCAGTCTGGTACGC | 0.802 | 1.11 | 0.696 | 0.223 | 1.99 | 0.954 | 0.0389 | 0.206
